# Data published in PubChem BioAssay AID893 (National Center for Advancing Translational Sciences (NCATS), 2007).
# In all, about 75,000 compounds went through this assay and about 5,700 (7.6%) were called active. Entries that show only a call come without a potency. Not shown: some 7% with an inconclusive outcome. Only a selection was taken, and actives are over-represented in it overall. Unmarked numbers belong to inactive results. The call rests on the fitted dose curve; in most records, active means well fitted inhibition curve with a large enough effect; inconclusive means small, poorly fitted or top-dose-only effect; inactive means no such curve, though single readings can be large or run the other way.
# Molecular target: 3-hydroxyacyl-CoA dehydrogenase type-2 (Homo sapiens) (UniProt Q99714)
# Experiment: qHTS Assay for Inhibitors of HSD17B4, hydroxysteroid (17-beta) dehydrogenase 4;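 further: the protocol describes HADH2 (HSD17B10) and not the HSD17B4 of the title; nearly all actives have a fitted effect of over 70% in size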
# Conditions: recombinant HSD17B10, NADH fluorescence kinetic; series mostly up to 57.1 µM
# How it was run: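 Enzyme plus compound, 15 min room temperature; substrate mix added (NAD+ 1 mM, beta-hydroxybutyryl-CoA 90 uM final); plates read kinetically for NADH fluorescence. HADH2 was His-tagged, E. coli-derived, 20 nM.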
# Potency means the concentration at half of the fitted maximal effect.
Compound,Potency,"activity change, negative = inhibition"
Nc1ccc(-c2nnc(-c3ccc(-c4ccccc4)cc3)o2)cc1,5.01 µM (active),–
CC(=O)Nc1cccc(-c2cnc3ccccc3n2)c1,inactive,–
CC(=O)c1cccc(NC(=O)c2ccncc2)c1,inactive,–
Cc1ccccc1C(=O)O,inactive,–
O=C(CSc1nnc(-c2ccccc2)o1)N1CCOCC1,inactive,–
Cc1ccccc1NC(=O)NCc1ccco1,inactive,–
O=C(O)CCC(=O)NCc1ccc2[nH]c3c(c2c1)CCCC3,inactive,–
COc1ccc(-c2cc3ccc(OCc4nn[nH]n4)cc3oc2=O)cc1,25.1 µM (active),–
CCOC(=O)N1CCN(C(=O)c2cc3c(ccc4ccccc43)oc2=O)CC1,31.6 µM (active),–
COc1cccc(-c2nc(Nc3ccncc3)c3ccccc3n2)c1,inactive,–
COc1cccc(OCCOc2cccc(/C=N/n3cnnc3)c2)c1,inactive,–
CCOC(=O)N1CCN(C(=O)c2ccc3nc4cc(Cl)ccc4c(=O)n3c2)CC1,1 µM (active),–
CO[C@H]1COC(=O)C/C=C\[C@H](C)COC(=O)[C@@H](OCc2ccccc2)/C=C\[C@@H]1C,–,-3.84% [at 11.4 µM]
C=CC(=O)c1ccc2ccccc2c1,25.1 µM (active),–
COCCCN(C(=O)Cn1ncc2c(=O)oc3ccc(C)cc3c21)C(C)c1ccncc1 (stereo unspecified),inactive,–
COc1ccc2[nH]c3cc4c(=O)c5cc(OC)ccc5[nH]c4cc3c(=O)c2c1,–,3.71% [at 11.4 µM]
CCCn1nnc2sc3c(c2c1=O)CCC(C)C3 (stereo unspecified),inactive,–
O=C(O)c1ccc(COc2c(F)c(F)cc(F)c2F)o1,inactive,–
CC(=O)Nc1cc(C(=O)O)ccc1S(=O)(=O)c1ccc(Cl)cc1,inactive,–
Cc1ccc(C(=O)OCC(=O)NCc2ccc3c(c2)OCO3)s1,inactive,–
O=C(CCS(=O)(=O)Cc1ccccc1F)NCCCN1CCCCC1,inactive,–
Cc1ccc(NC(=O)CS(=O)CC(=O)N(c2ccccc2)C(C)C(=O)NC2CCCC2)cc1 (stereo unspecified),inactive,–
O=C(c1cccc(S(=O)(=O)N2CCOCC2)c1)N1CCOCC1,inactive,–
Cc1cnc(NC(=O)CSc2nnc(-c3ccccc3)n2Cc2ccccc2)s1,inactive,–
NC1(C(=O)OCc2ccccc2)CCCC1,–,-22.7% [at 11.4 µM]
O=C(CSc1nnc2ccccn12)c1ccccc1,inactive,–

Compound,Potency,"activity change, negative = inhibition"
CCn1c(=N)c(S(=O)(=O)c2ccc(F)cc2)cc2c(=O)n3ccccc3nc21,inactive,–
Cc1cc(C(F)(F)F)nn1CC(=O)N1CCCC1,inactive,–
Cc1ccc2nc(CC(=O)c3ccc4ccccc4c3)c(=O)[nH]c2c1,–,5.47% [at 11.4 µM]
COc1ccc(C(=O)NC(=O)CSc2nnc(-c3ccco3)n2-c2ccccc2)cc1,inactive,–
C#CCNc1nc(C(C)C)nc2c1nnn2Cc1ccccc1F,inactive,–
COc1ccccc1-c1nc(N2CCN(C)CC2)c2ccccc2n1,inactive,–
Cc1nnc(NC(=O)CCC(=O)N2CCC(C)CC2)s1,inactive,–
Cc1cc(C)cc(N(CC(=O)Nc2c(C)n(C)n(-c3ccccc3)c2=O)S(C)(=O)=O)c1,inactive,–
COC(=O)[C@@H]1C[C@H]2CC[C@H](O)C[C@H]2N1Cc1ccc(N2CCN(C)CC2)cc1,inactive,–
Cn1c(-c2ccc(C(=O)c3ccccc3)s2)nc2ccccc21,25.1 µM (active),–
CCOC(=O)c1nc(-c2ccc3c(c2)OCO3)[nH]c1C,20 µM (active),–
CCOC(=O)c1ccccc1NC(=O)CC1Nc2ccccc2NC1=O (stereo unspecified),inactive,–
COc1cc2[nH]c(=S)n(Cc3ccc(C)o3)c(=O)c2cc1OC,inactive,–
c1ccc2c(Nc3ccncc3)nc(-c3ccoc3)nc2c1,20 µM (active),–
CN(CCc1ccccn1)S(=O)(=O)c1ccc2c3c(cccc13)C(=O)N2,31.6 µM (active),–
CCOC(=O)N1CCC(NC(=O)COc2cc(=O)n(C)c3ccccc23)CC1,inactive,–
O=C(O)C1=CCCN(CCON=C(c2ccccc2)c2ccccc2)C1,inactive,–
CCOc1ccc2[nH]c(=O)c(CN(CCCO)C(C)=O)cc2c1,31.6 µM (active),–
CN1CCC(CNC(=O)c2ccc(-n3c(=O)c(=O)[nH]c4ccccc43)cc2)CC1,inactive,–
COc1ccc(CCN(Cc2cc3cccc(C)c3[nH]c2=O)C(=O)N2CCCC2)cc1OC,inactive,–
CCCCCCN(C(=O)CCCCCN1C(=O)NC(c2ccc(C(F)(F)F)cc2)C(C(=O)OCc2ccccc2)=C1C)C(C(=O)NCCCC)c1ccc(OCC(=O)OC)c(C(=O)OC)c1 (stereo unspecified),inactive,–
CC(C)(C)OC(=O)c1c(N)n(CCCN2CCCC2=O)c2nc3ccccc3nc12,25.1 µM (active),–
CC1CCCN(C(=O)c2ccc3c(c2)C(=O)N(CCC2=CCCCC2)C3=O)C1 (stereo unspecified),inactive,–
COC(=O)c1cn(-c2ccccc2)nc1-c1cccnc1,inactive,–
COC(CCN(C)C)(c1ccccc1)c1ccccc1,inactive,–
